# Data: PubChem BioAssay (EPA / NIEHS)
# Inconclusive results are not listed. Activity calls are given as the source filed them. Rule for the calls: active = hit-call score of the fitted dose curve at least 0.9, where 1 is the maximum; inconclusive = response in the unintended direction; inactive = score below 0.9.
# Assays:
# [1] = biological target: rat Serotonin, 5-Hydroxytryptamine Receptor 1 (5HT1), Non-Selective Binding, Htr1a (gene 24473) (UniProt P19327); assay: NVS_GPCR_r5HT1_NonSelective: NovaScreen (NVS) G Protein-Coupled Receptor Assay for rat Serotonin, 5-Hydroxytryptamine Receptor 1 (5HT1), Non-Selective Binding (AID 2283286)
# Chain of rat Serotonin, 5-Hydroxytryptamine Receptor 1 (5HT1), Non-Selective Binding, Htr1a (gene 24473) (P19327 whole entry, looked up): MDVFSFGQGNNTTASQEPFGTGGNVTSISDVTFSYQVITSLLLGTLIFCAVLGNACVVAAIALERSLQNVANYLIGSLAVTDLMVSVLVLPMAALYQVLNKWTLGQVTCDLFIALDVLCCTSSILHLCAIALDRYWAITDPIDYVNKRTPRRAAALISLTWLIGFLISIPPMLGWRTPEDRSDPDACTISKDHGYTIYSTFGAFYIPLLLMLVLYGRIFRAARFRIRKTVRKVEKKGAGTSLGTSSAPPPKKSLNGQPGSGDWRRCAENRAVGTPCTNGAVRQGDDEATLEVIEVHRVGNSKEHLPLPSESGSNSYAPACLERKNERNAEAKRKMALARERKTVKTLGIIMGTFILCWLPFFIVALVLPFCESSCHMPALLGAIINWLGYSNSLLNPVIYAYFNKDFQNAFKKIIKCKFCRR
# Procedure, shortened: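 Binding of a radioligand to rat cortex membranes is read by filtration and scintillation counting after 1 h. Compounds were screened at 25 uM in duplicate. Actives were then titrated to a top of 50 uM. DMSO is the baseline.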
# [2] = biological target: Muscarinic acetylcholine receptor M1 (Homo sapiens) (UniProt P11229); assay: NVS_GPCR_hM1: NovaScreen (NVS) G Protein-Coupled Receptor Assay for human Muscarinic, M1 Receptor (AID 2283270)
# Procedure, shortened: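 Actives from a duplicate 25 uM single-point screen were retested in concentration series. Binding measured as displacement of a radioligand from CHO-derived receptor preparation, 1 h incubation, filtration and scintillation counting, analysed as signal loss against DMSO.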
# [3] = biological target: Muscarinic acetylcholine receptor M3 (Homo sapiens) (UniProt P20309); assay: NVS_GPCR_hM3: NovaScreen (NVS) G Protein-Coupled Receptor Assay for human Muscarinic, M3 Receptor (AID 2283272)
# Chain of Muscarinic acetylcholine receptor M3 (Homo sapiens) (P20309 whole entry, looked up): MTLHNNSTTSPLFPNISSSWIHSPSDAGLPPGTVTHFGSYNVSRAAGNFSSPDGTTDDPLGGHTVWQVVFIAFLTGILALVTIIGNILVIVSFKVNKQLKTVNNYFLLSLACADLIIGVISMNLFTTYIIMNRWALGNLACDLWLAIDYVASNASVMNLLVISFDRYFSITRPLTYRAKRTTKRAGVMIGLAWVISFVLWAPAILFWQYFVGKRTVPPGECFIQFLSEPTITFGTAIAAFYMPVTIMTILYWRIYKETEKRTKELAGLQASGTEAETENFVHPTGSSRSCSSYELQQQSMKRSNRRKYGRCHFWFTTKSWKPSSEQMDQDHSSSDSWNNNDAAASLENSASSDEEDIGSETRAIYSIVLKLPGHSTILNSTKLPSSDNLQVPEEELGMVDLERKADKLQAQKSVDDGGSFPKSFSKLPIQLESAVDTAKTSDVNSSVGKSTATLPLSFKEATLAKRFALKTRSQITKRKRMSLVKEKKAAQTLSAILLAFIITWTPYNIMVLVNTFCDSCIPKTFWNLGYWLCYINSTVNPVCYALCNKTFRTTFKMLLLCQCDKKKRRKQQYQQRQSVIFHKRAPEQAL
# Procedure, shortened: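 Radioligand displacement binding on human M3 receptor in CHO-derived membranes, 1 h incubation, filter-based scintillation counting. Primary screen in duplicate at 25 uM; actives followed up in concentration series; loss of signal versus DMSO.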
# [4] = biological target: Muscarinic acetylcholine receptor M2 (Homo sapiens) (UniProt P08172); assay: NVS_GPCR_hM2: NovaScreen (NVS) G Protein-Coupled Receptor Assay for human Muscarinic, M2 Receptor (AID 2283273)
# Chain of Muscarinic acetylcholine receptor M2 (Homo sapiens) (P08172 whole entry, looked up): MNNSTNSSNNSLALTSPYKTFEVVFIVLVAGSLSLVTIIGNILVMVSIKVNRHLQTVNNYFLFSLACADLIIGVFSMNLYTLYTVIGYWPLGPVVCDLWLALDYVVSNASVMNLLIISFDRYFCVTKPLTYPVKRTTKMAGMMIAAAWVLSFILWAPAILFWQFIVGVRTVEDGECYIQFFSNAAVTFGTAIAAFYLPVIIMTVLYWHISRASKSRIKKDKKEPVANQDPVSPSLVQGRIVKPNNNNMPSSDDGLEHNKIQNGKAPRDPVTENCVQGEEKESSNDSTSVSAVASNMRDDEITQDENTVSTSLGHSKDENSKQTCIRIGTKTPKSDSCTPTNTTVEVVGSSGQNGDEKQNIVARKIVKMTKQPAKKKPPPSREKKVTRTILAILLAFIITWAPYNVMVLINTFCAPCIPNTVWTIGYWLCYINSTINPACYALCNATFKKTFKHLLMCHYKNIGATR
# Procedure, shortened: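 Radioligand competition binding, cell-free, receptor from CHO; 1 h incubation; scintillation detection. Primary testing at 25 uM in duplicate.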
# [5] = biological target: human Muscarinic, M4 Receptor, CHRM4 (gene 1132) (UniProt P08173); assay: NVS_GPCR_hM4: NovaScreen (NVS) G Protein-Coupled Receptor Assay for human Muscarinic, M4 Receptor (AID 2283274)
# Chain of human Muscarinic, M4 Receptor, CHRM4 (gene 1132) (P08173 whole entry, looked up): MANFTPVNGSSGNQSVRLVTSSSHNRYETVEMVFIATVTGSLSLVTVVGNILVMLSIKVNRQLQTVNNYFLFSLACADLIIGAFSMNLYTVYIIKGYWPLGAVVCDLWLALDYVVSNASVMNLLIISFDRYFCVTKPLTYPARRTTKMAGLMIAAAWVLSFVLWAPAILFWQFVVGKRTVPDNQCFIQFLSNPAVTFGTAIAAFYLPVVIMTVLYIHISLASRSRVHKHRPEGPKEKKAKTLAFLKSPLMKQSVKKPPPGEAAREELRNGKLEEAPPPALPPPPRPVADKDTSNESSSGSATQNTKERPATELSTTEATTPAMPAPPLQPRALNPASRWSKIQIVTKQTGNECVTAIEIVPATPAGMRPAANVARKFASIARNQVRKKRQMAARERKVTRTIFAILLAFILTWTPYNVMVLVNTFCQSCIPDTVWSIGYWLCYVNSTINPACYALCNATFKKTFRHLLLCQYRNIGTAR
# Procedure, shortened: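 Filter-based scintillation counting of radioligand bound to CHO-expressed human M4 preparations after 1 h; loss of signal fitted versus DMSO. Initial duplicate testing at 25 uM, concentration-response follow-up for actives.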
# [6] = biological target: human Neuropeptide Receptor Y1 (NPY1), NPY1R (gene 4886) (UniProt P25929); assay: NVS_GPCR_hNPY1: NovaScreen (NVS) G Protein-Coupled Receptor Assay for human Neuropeptide Receptor Y1 (NPY1) (AID 2283276)
# Chain of human Neuropeptide Receptor Y1 (NPY1), NPY1R (gene 4886) (P25929 whole entry, looked up): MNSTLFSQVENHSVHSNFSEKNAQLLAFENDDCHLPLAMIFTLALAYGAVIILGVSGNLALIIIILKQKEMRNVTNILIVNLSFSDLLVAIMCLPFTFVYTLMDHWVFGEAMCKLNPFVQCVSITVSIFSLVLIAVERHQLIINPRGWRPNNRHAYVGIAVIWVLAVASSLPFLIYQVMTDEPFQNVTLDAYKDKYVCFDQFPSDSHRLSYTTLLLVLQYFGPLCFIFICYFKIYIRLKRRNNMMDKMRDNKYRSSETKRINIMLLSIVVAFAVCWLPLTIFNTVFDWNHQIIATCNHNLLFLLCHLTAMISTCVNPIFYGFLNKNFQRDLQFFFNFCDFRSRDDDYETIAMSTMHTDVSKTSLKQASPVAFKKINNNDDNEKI
# Procedure, shortened: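 Displacement of specific radioligand from NPY1 receptor of SK-N-MC origin, read by filtration and scintillation after 1 h. Compounds first tested at 25 uM in duplicate, then actives in concentration series; signal loss relative to DMSO.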
# [7] = biological target: human Neurokinin, NK2 Receptor, TACR2 (gene 6865) (UniProt P21452); assay: NVS_GPCR_hNK2: NovaScreen (NVS) G Protein-Coupled Receptor Assay for human Neurokinin, NK2 Receptor (AID 2283278);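 note: actives reduce bound radioligand signal relative to DMSO baseline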
# Chain of human Neurokinin, NK2 Receptor, TACR2 (gene 6865) (P21452 whole entry, looked up): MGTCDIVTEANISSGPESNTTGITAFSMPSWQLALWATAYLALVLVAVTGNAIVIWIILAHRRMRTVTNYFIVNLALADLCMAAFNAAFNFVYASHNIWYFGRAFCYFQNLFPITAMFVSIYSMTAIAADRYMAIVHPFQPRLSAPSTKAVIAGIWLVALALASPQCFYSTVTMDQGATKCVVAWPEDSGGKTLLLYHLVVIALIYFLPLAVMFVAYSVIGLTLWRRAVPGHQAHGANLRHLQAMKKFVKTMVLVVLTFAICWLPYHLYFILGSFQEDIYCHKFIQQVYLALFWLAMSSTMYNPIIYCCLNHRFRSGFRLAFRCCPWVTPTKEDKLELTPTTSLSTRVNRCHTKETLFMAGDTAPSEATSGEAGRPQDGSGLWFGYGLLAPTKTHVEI
# Procedure, shortened: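 Test chemicals displace a radioligand from receptor prepared from CHO cells in a cell-free format, read after 4 hours by scintillation counting on filters. Screening starts at 25 uM in duplicate, and active chemicals then go to concentration series.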
# [8] = biological target: human Opioid Receptor Mu (Opiate Mu), OPRM1 (gene 4988) (UniProt P35372); assay: NVS_GPCR_hOpiate_mu: NovaScreen (NVS) G Protein-Coupled Receptor Assay for human Opioid Receptor Mu (Opiate Mu) (AID 2283290);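 note: hits lower bound tracer signal versus DMSO meaning displacement of the ligand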
# Chain of human Opioid Receptor Mu (Opiate Mu), OPRM1 (gene 4988) (P35372 whole entry, looked up): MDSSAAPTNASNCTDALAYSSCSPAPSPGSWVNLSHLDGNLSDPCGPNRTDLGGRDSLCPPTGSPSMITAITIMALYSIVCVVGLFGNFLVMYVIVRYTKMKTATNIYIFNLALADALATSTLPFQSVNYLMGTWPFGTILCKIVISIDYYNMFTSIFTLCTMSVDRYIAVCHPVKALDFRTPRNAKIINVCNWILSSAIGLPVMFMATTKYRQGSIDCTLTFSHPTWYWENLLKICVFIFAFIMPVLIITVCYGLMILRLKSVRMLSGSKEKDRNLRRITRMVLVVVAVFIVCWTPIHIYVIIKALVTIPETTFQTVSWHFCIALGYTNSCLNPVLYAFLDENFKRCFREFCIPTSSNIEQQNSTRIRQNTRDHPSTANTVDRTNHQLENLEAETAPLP
# Procedure, shortened: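 Here, radioligand binding to CHO-extracted receptor was measured after 2.5 h using filter-based scintillation detection. Initial single-concentration screening used 25 uM in duplicate with plate controls; confirmed actives went to concentration-response testing.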
# [9] = system: guinea pig Atrionatriuretic Peptide Receptor A (ANPA), gene 100135578; assay: NVS_GPCR_gANPA: NovaScreen (NVS) G Protein-Coupled Receptor Assay for guinea pig Atrionatriuretic Peptide Receptor A (ANPA) (AID 2283291)
# Procedure, shortened: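 Displacement of specific radioligand from guinea pig cerebellum membranes was read by scintillation after 1 h. A duplicate single-point screen at 25 uM was followed by a concentration series up to 50 uM, analysed relative to DMSO.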
# [10] = biological target: human Vasopressin 1A Receptor (V1A), AVPR1A (gene 552) (UniProt P37288); assay: NVS_GPCR_hV1A: NovaScreen (NVS) G Protein-Coupled Receptor Assay for human Vasopressin 1A Receptor (V1A) (AID 2283284)
# Chain of human Vasopressin 1A Receptor (V1A), AVPR1A (gene 552) (P37288 whole entry, looked up): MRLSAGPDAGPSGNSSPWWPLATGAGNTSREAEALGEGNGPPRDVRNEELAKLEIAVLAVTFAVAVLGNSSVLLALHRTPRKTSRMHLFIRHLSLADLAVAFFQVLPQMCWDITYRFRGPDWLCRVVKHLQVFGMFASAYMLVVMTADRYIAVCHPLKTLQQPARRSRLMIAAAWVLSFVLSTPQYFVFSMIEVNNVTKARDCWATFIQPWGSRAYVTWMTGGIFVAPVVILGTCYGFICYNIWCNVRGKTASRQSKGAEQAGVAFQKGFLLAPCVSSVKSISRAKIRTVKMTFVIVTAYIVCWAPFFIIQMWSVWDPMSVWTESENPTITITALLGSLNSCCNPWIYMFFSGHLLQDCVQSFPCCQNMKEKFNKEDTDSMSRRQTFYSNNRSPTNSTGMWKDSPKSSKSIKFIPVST
# Procedure, shortened: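 Single-concentration duplicate screen at 25 uM, with concentration-response follow-up (top 50 uM) for actives. The assay measured displacement of a radioligand from human platelet-derived receptor after 1.5 h, detected by filtration and scintillation counting.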
# [11] = biological target: human Neurotensin Receptor (NTS), NTSR1 (gene 4923) (UniProt P30989); assay: NVS_GPCR_hNTS: NovaScreen (NVS) G Protein-Coupled Receptor Assay for human Neurotensin Receptor (NTS) (AID 2283279)
# Chain of human Neurotensin Receptor (NTS), NTSR1 (gene 4923) (P30989 whole entry, looked up): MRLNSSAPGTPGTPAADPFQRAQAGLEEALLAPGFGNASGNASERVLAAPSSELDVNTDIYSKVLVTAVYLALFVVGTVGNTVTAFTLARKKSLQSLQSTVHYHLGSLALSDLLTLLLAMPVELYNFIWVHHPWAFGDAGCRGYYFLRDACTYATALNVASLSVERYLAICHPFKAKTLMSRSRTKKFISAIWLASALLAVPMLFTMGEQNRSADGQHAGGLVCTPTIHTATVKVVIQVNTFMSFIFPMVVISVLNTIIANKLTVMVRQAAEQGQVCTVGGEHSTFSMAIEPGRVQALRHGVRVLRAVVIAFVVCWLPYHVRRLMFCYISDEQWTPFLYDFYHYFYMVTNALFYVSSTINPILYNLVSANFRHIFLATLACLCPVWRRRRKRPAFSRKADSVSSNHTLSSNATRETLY
# Procedure, shortened: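 Compounds competed with a radiolabelled ligand for binding to CHO-derived human neurotensin receptor; bound signal counted after filtration, 1 h. Screened first at a single concentration of 25 uM in duplicate, then concentration series to 50 uM maximum for actives.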
# [12] = system: rabbit Platelet Activating Factor Receptor (PAF), gene 100354046; assay: NVS_GPCR_rabPAF: NovaScreen (NVS) G Protein-Coupled Receptor Assay for rabbit Platelet Activating Factor Receptor (PAF) (AID 2283287)
# Procedure, shortened: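 Rabbit platelet membrane preparation; radioligand displacement read by filter-based scintillation counting 1 h after dosing, loss of signal versus DMSO. Primary screen in duplicate at 25 uM, actives followed up in concentration series.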
# [13] = biological target: rat Adrenergic, Alpha 1, Non-selective Receptor (Adra1), Adra1a (gene 29412) (UniProt P43140); assay: NVS_GPCR_rAdra1_NonSelective: NovaScreen (NVS) G Protein-Coupled Receptor Assay for rat Adrenergic, Alpha 1, Non-selective Receptor (Adra1) (AID 2283289)
# Chain of rat Adrenergic, Alpha 1, Non-selective Receptor (Adra1), Adra1a (gene 29412) (P43140 whole entry, looked up): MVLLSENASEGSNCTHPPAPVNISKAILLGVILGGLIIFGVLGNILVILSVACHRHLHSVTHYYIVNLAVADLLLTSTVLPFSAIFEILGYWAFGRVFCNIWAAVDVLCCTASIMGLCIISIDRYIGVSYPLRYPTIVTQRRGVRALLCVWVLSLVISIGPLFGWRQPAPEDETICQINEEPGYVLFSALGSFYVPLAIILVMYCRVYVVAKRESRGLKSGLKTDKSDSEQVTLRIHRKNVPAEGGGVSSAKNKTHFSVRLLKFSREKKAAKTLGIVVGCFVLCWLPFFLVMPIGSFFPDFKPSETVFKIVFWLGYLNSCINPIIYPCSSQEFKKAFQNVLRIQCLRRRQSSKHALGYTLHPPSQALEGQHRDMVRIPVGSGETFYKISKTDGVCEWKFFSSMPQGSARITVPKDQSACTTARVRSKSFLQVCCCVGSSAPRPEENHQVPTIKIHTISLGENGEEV
# Procedure, shortened: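 Chemicals first screened in duplicate at 25 uM, then actives tested in concentration series up to 50 uM. Binding measured as displacement of radioligand from rat forebrain membrane receptors, 1 h, filtration with scintillation readout; DMSO baseline.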
# [14] = biological target: human Leukotriene B4 Receptor 1 (LTB4-BLT1), LTB4R (gene 1241) (UniProt Q15722); assay: NVS_GPCR_hLTB4_BLT1: NovaScreen (NVS) G Protein-Coupled Receptor Assay for human Leukotriene B4 Receptor 1 (LTB4-BLT1) (AID 2283271)
# Procedure, shortened: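 Cell-free human neutrophil receptor preparation, 1 h exposure, radioligand binding read by filter scintillation counting. Single 25 uM duplicate screen, then concentration series topping at 50 uM; binding loss scored against DMSO baseline.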
# [15] = biological target: human Purinergic Receptor P2Y, P2RY1 (gene 5028) (UniProt P47900); assay: NVS_GPCR_hPY2: NovaScreen (NVS) G Protein-Coupled Receptor Assay for human Purinergic Receptor P2Y (AID 2283281)
# Procedure, shortened: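 Filtration scintillation readout of radioligand displacement on U937 extract, measured 1 h post-dosing. Single 25 uM duplicate screen, then singleton concentration series to 50 uM for chemicals passing threshold; DMSO as baseline.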
# [16] = biological target: human Thromboxane A2 Receptor (TXA2), TBXA2R (gene 6915) (UniProt P21731); assay: NVS_GPCR_hTXA2: NovaScreen (NVS) G Protein-Coupled Receptor Assay for human Thromboxane A2 Receptor (TXA2) (AID 2283282);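 note: actives reduce bound radioligand signal relative to DMSO baseline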
# Chain of human Thromboxane A2 Receptor (TXA2), TBXA2R (gene 6915) (P21731 whole entry, looked up): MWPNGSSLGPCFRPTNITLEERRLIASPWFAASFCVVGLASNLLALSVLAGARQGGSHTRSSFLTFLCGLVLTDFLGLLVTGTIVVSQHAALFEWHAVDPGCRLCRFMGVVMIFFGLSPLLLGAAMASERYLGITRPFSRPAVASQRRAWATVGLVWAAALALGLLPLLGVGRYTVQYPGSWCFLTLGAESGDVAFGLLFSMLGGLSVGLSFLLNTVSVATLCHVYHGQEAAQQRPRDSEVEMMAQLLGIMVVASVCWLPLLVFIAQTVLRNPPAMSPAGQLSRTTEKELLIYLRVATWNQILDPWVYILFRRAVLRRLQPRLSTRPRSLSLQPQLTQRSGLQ
# Procedure, shortened: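 Biochem binding, human platelets, cell-free; competitive radioligand displacement; 1 h; filter radiodetection. 25 uM duplicate primary, conc. series secondary; DMSO neg. ctrl.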
# [17] = biological target: Neuropeptide Y receptor type 2 (Homo sapiens) (UniProt P49146); assay: NVS_GPCR_hNPY2: NovaScreen (NVS) G Protein-Coupled Receptor Assay for human Neuropeptide Receptor Y2 (NPY2) (AID 2283277)
# Procedure, shortened: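 Chemicals were first tested in duplicate at 25 uM, then actives in singleton concentration series to 50 uM. Tracer binding to SK-N-MC-derived protein measured cell-free after 1 h via filter scintillation; signal loss relative to DMSO.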
smiles,measurement,setting,value
CCC(=O)Nc1ccc(Cl)c(Cl)c1,outcome,[1],inactive
Cc1cc(C2CC2)nc(Nc2ccccc2)n1,AC50,[2],10.1 µM (active)
same,AC50,[3],5.41 µM (active)
same,AC50,[4],6.13 µM (active)
same,AC50,[5],6.51 µM (active)
N#CSCSC#N,AC50,[6],12.6 µM (active)
CCc1cccc(CC)c1N(COC)C(=O)CCl,outcome,[7],inactive
same,AC50,[8],4.96 µM (active)
same,outcome,[9],inactive
COc1cccc(C(=O)NN(C(=O)c2cc(C)cc(C)c2)C(C)(C)C)c1C,AC50,[3],0.429 µM (active)
same,outcome,[4],inactive
same,outcome,[10],inactive
CCCCOC(=O)[C@@H](C)Oc1ccc(Oc2ccc(C#N)cc2F)cc1,outcome,[11],inactive
same,outcome,[12],inactive
CCCCOC(=O)c1ccccc1C(=O)O,outcome,[13],inactive
CCOP(=S)(OCC)Oc1ccc2c(C)c(Cl)c(=O)oc2c1,outcome,[9],inactive
COc1ccc(C(=CC(=O)N2CCOCC2)c2ccc(Cl)cc2)cc1OC,outcome,[14],inactive
CC(C1CC1)C(O)(Cn1cncn1)c1ccc(Cl)cc1 (stereo not drawn),AC50,[5],12.1 µM (active)
CC1=NNC(=O)N(/N=C/c2cccnc2)C1,outcome,[5],inactive
same,outcome,[11],inactive
CC(C)N(C(=O)SCC(Cl)=C(Cl)Cl)C(C)C,outcome,[5],inactive
COP(=O)(OC)OC(Br)C(Cl)(Cl)Br (stereo not drawn),AC50,[6],15.5 µM (active)
same,outcome,[12],inactive
same,AC50,[8],8.83 µM (active)
CCCOCC(=Nc1ccc(Cl)cc1C(F)(F)F)n1ccnc1,outcome,[4],inactive
same,outcome,[7],inactive
same,AC50,[8],7.33 µM (active)
CCC(=NOC/C=C/Cl)C1=C(O)CC(C2CCOCC2)CC1=O (stereo not drawn),outcome,[10],inactive
CCOP(=S)(OCC)OC(Cl)C(Cl)(Cl)Cl (stereo not drawn),outcome,[13],inactive
CC1(C(=O)Nc2ccc(O)c(Cl)c2Cl)CCCCC1,AC50,[7],3.04 µM (active)
CN(C)[C@@H]1C(=O)C(C(N)=O)=C(O)[C@@]2(O)C(=O)C3=C(O)c4c(O)cccc4[C@@](C)(O)[C@H]3[C@H](O)[C@@H]12,outcome,[15],inactive
same,outcome,[16],inactive
CCOP(=S)(Oc1cnc(C(C)(C)C)nc1)OC(C)C (stereo not drawn),AC50,[12],11.5 µM (active)
COc1cc(OC)nc(Sc2cccc(Cl)c2C(=O)O)n1,outcome,[14],inactive
same,AC50,[16],4.45 µM (active)
CCc1cccc(C)c1N(C(=O)CCl)C(C)COC (stereo not drawn),AC50,[8],5.26 µM (active)
CCOP(=S)(OCC)Oc1ccc([N+](=O)[O-])cc1,AC50,[3],5.42 µM (active)
same,AC50,[5],7.24 µM (active)
CN(C)C(=O)Nc1cccc(C(F)(F)F)c1,outcome,[1],inactive
CC(C)=CC1C(C(=O)OCN2C(=O)C3=C(CCCC3)C2=O)C1(C)C (stereo not drawn),AC50,[12],7.72 µM (active)
same,outcome,[13],inactive
Nc1nc(N)nc(NC2CC2)n1,outcome,[17],inactive
same,outcome,[13],inactive
